Screening data from PubChem BioAssay.
Compounds with a hit are over-represented: about 3.7% of the library has one in this group of screens.
MITF act: MITF TRPM1 promoter activation in melanoma cells; SK-MEL-5 TRPM1-promoter luciferase, 24 h; % of positive control, neutral wells = 0; activation, % at 12.5 µM; 300,000 compounds, 0.75% hits; AID 588334;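 active = mean activation of at least 80% with every replicate also reaching 80%; inconclusive = mean reaches 80% but some replicate falls short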;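 note: 0% = neutral control wells and 100% = parthenolide positive control wells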
AF4-AF9 inh: inhibitors of human MLL-AF4/AF9 interaction | P42568 | AID 651704 | 350,000 compounds, 0.47% hits | inhibition, % at 10 µM | AlphaScreen, biotin-AF4 peptide binding to FLAG-AF9;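 active = every replicate reaching a set inhibition limit, whatever the replicate mean, cut at about 25% in these data; inconclusive = mean inhibition reaches that limit but some replicates miss it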;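 note: 0% = plate neutral control median and 100% = total signal loss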
Target sequence (P42568 whole entry, looked up): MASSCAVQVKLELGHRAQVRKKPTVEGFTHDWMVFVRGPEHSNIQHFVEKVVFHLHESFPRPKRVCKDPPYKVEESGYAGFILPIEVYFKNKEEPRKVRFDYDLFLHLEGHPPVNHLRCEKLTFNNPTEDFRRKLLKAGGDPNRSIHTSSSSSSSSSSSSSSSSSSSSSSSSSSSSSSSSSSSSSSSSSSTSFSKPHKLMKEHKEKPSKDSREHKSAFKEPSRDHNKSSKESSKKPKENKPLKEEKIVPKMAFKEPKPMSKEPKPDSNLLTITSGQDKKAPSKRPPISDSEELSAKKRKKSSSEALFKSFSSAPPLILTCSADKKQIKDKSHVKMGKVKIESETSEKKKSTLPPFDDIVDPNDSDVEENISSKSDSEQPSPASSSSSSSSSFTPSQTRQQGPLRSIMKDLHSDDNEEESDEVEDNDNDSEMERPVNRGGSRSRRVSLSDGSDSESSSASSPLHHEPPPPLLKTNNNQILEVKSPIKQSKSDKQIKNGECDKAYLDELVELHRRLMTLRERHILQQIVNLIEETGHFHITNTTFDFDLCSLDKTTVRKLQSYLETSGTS
Wnt bcat act: Wnt/beta-catenin pathway activation; AID 743398; Wnt/beta-catenin reporter cell assay, activator, plate reader; 300,000 compounds, 1.2% hits; activation, % at 9.35 µM; in the data active = activation above about 30%, passing the limit was not always enough; inconclusive = no clear call, values can overlap the other calls;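 note: 0% = neutral control wells and 100% = positive control wells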
esBAF inh: inhibitors of esBAF chromatin remodeling in mouse ES cells; 350,000 compounds, 2% hits; AID 602393; reporter increase, % at 12.5 µM; Bmi1-luciferase knock-in reporter, 24 h; 100% = twice the neutral-well signal; in the data active = activation above about 40%; inconclusive = no clear call, values can overlap the other calls;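 note: 0% = median of the plate's neutral control wells and 100% = double that signal; a rise in the Bmi1 reporter signal indicates esBAF inhibition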
Ecoli rRNA inh: inhibits bacterial ribosomal RNA function over humanized ribosomes; E. coli WT GFP vs humanized-ribosome RFP mutants, fluorescence, 24 h; active compounds read low; DMSO median 0, no signal -100; GFP signal change (wild-type ribosome), % (concentration not given with the values); 350,000 compounds, 1.6% hits;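 active = significant combined selectivity score with lowered wild-type GFP, culture density cut under 30%, mutant RFP and density less affected; inactive = any of these conditions unmet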
Active calls of the source: *; u = inconclusive; x = no result given.

SMILES | MITF act | AF4-AF9 inh | Wnt bcat act | esBAF inh | Ecoli rRNA inh
O=c1sc(Nc2ccccc2)nc2ccsc12 | 74 | x | x | 82* | x
O=C(CCCc1ccccc1)NC12CC3CC(CC(C3)C1)C2 | 102* | -3 | 0 | 54* | -48
Cc1ccc(CCNC(=O)CC(C)CC2=NS(=O)(=O)c3ccccc3N2)cc1 (stereo not drawn) | -7 | -2 | 1 | 2 | -3
Cc1cccn2c1nc(=S)n2C(=O)c1ccco1 | 61 | x | 72* | x | x
CC(C)NC(=O)N(Cc1ccc(Cl)cc1)Cc1cccs1 | x | -7 | -4 | x | -24*
C[C@H]1[C@H](c2ccccc2)Oc2cccc(NCCc3ccccc3)c2S(=O)(=O)N1Cc1cccc(F)c1 | x | -1 | -3 | x | 9
Cc1cc(C)n(-c2nc3ccccc3c(=O)n2OCC(=O)N(C)C)n1 | -15 | x | x | -4 | x
CN(C)C(=O)c1cccc(-c2ccc3c(c2)[C@@H]2[C@@H](CCN2C(=O)C2CCCC2)[C@@H](CO)N3)c1 | x | 2 | x | x | -2
COc1ccc2c3c([nH]c2c1)[C@@H](CO)N(C(=O)C1CCOCC1)CC31CN(C)C1 | x | 2 | x | x | 9
COc1ccccc1CN1CC(C(=O)NCc2c(F)ccc(C)c2F)CCC1=O (stereo not drawn) | 80 | 0 | 14 | 51* | 3
COc1ccc(NC(=O)N2CCc3ccccc3C2)cc1 | 14 | -1 | 1 | 39 | -5
COc1ccc(NC(=S)NCCN2CCOCC2)cc1 | 4 | 2 | 1 | x | 11
CC(C)(C)c1ccc(NC(=O)c2ccc(=O)[nH]n2)cc1 | 97* | 2 | 33* | 14 | -3
CCCCOC(=O)Nc1ccc(C(=O)OC)cc1 | 64 | x | 53* | 79* | x
O=C(COc1ccccc1[N+](=O)[O-])Nc1cccnc1 | 61 | -1 | u | 45* | 24
Nc1nc(Nc2ccccc2F)nc(N2CCOCC2)c1[N+](=O)[O-] | x | 1 | 3 | -3 | -20*
CSc1ncnc2c1ncn2CCCNc1ccc(C)c(C)c1 | x | 6 | -2 | 0 | -26*
O=C(NCCN1CCCCC1)Nc1ccc(F)c(Cl)c1 | 0 | x | x | -3 | x
COc1ccc(NC(=S)N2CCC(NC(=O)c3cccc(C)c3)CC2)cc1 | 4 | 2 | 1 | -1 | 3
Cc1ccc(OCc2ccc(C(=O)O)o2)cc1C | 19 | 2 | 30 | u | 11
Cc1cccc(-c2nc(N)nc(N)n2)c1 | 9 | -3 | 8 | x | -2
O=C(c1cccnc1)N1CC(=O)N2[C@H](CO)[C@@H](c3ccc(/C=C/c4ccccc4)cc3)[C@H]2C1 | x | 27* | x | x | -3
CCCCc1ccc(NC(=O)CSc2nc3ncccc3[nH]2)cc1 | 1 | -12 | -4 | 13 | -26*
CCc1cccc(NC(=S)N2CCC(c3ccccc3)C2)c1 (stereo not drawn) | 70 | 5 | 20 | x | -27
Cn1cncc1C#Cc1ccc2c(=O)c3ccccc3oc2c1 | 68 | 3 | 44* | u | -2
SMILES | MITF act | AF4-AF9 inh | Wnt bcat act | esBAF inh | Ecoli rRNA inh
COc1ccc(-n2cc3ccc([N+](=O)[O-])cc3n2)cc1 | 23 | 3 | 41* | x | -14
Cc1cc(CNC(=O)c2cc(COc3ccc(F)c(F)c3)on2)nn1C | 86* | -2 | 29 | 65* | -5
CC(=NNC(=O)c1cccs1)c1ccc2c(c1)OCCO2 | 105* | 2 | u | 47* | -4
O=C(NC1CCCC1)c1n[nH]c2ccccc12 | 66 | -2 | 8 | 53* | -1
CC(=O)NC1C(c2nc3ccccc3s2)=C(c2ccccc2)C(=O)N1c1ccc(C)cc1 (stereo not drawn) | x | x | 33* | 21 | x
CCOC(=O)c1c(C)[nH]c(C(=O)OCc2ccc(F)cc2)c1C | 58 | 0 | -1 | 49* | 9
O=C(OCc1c(-c2ccccc2)ncc2ccccc12)c1ccc(Br)cc1 | 3 | 0 | 1 | -3 | 6
C/C=C/c1ccc2c(c1)O[C@H](CN(C)CC1CC1)[C@H](C)CN([C@H](C)CO)S2(=O)=O | x | x | x | 2 | 3
CCCCOc1ccc(N=Nc2ccc(N)nc2N)cn1 | 76 | 17 | 22 | 47 | -25*
O=C(Cc1ccccn1)N[C@H]1CC[C@@H](CCn2cc(-c3ccc(F)cc3)nn2)O[C@@H]1CO | x | -15 | x | x | -4
O=C(O)[C@H](Cc1ccccc1)NC(=O)C(c1ccccc1)(c1ccccc1)c1ccccc1 | -6 | -20 | -3 | -3 | -23*
Cc1[nH]c2ccc(F)cc2c1CCN1C(=O)OC(C)(C)C1(C)O (stereo not drawn) | 9 | -17 | 39* | -3 | 3
O=[N+]([O-])c1ccc(N2CCCCC2)nc1N1CCCCC1 | 5 | 19 | -2 | -4 | -40*
Cc1ccc(C(=O)Nc2cccc(C(O)c3ccccc3)c2)cc1 (stereo not drawn) | 21 | 3 | 8 | x | -33*
O=C(Cc1ccc(Cl)cc1)Nc1cccnc1 | x | 0 | 1 | -2 | -3
CC(C)n1cnc2cc(NC(=O)c3ccco3)ccc21 | 57 | -2 | 19 | 17 | 4
Cc1c(C)n(CCc2ccccc2)c2ncnc(NCCO)c12 | 138* | 0 | 14 | 76* | 0
CCOc1ccc(N(CC(=O)Nc2cc(C)cc(C)c2)S(C)(=O)=O)cc1 | 43 | 1 | 16 | u | -10
CCOC(=O)N1CCN(C(=O)c2ccc3c(c2)N(Cc2cc(C)ccc2C)C(=O)c2ccccc2S3=O)CC1 (stereo not drawn) | -7 | 7 | 1 | 2 | -20*
Cc1cc(C)c2c(N)c(C(=O)N/N=C/c3ccccc3)sc2n1 | x | -1 | 47* | 46* | -6
CC(=O)c1ccc(NC(=O)CN(c2c(C)cccc2C)S(C)(=O)=O)cc1 | 32 | 1 | 4 | 56* | -3
COc1ccc(Nc2nc(N)nc(CSc3nnc(N)s3)n2)cc1 | x | x | x | 10 | x
O=C(COC(=O)/C=C/c1ccc(Cl)cc1)Nc1cccc(S(=O)(=O)NC2=NCCCCC2)c1 | -7 | 2 | 1 | -4 | -20*
COc1ccc(NS(=O)(=O)c2cc3c(cc2C)N(C(C)=O)CCO3)c(OC)c1 | x | -10 | 0 | -1 | 5
COC(=O)c1ccccc1N=Nc1c(C)n[nH]c1C | x | x | 0 | x | -7
SMILES | MITF act | AF4-AF9 inh | Wnt bcat act | esBAF inh | Ecoli rRNA inh
COc1c(C(=O)Nc2nnc(C3CC3)s2)csc1Cl | 36 | -4 | 24 | 48* | 1
COC(=O)Cn1c(=O)c2c(nc3n2CC(C)CN3Cc2ccccc2)n(C)c1=O (stereo not drawn) | 5 | -1 | -3 | x | 1
Cc1ccc(S(=O)(=O)N(C)C)cc1NC(=O)COC(=O)/C=C/c1ccc2c(c1)OCO2 | 12 | 0 | -1 | -6 | 10
O=C(COc1ccc(Cl)cc1)Nc1c(-c2cccs2)nc2ccccn12 | 7 | 3 | -2 | x | 12
Cc1c(/C=C/C(=O)c2ccc(Cl)s2)cnn1C | x | x | 61* | u | x
COc1ccc(NC(=O)Cn2nnc(-c3ccccc3N)n2)cc1OC | -10 | x | x | 1 | -10
COc1ccc(/C=N/Nc2nc3ccccc3s2)cc1O | 3 | 3 | 23 | x | -59
O=C(NCCc1ccccc1)c1cccc([N+](=O)[O-])c1 | 94* | 2 | x | 56* | 6
